The source made the active and inactive calls. The calls were made as follows: active = hit-call score of the fitted dose curve at least 0.9, where 1 is the maximum; inactive = score below 0.9.
Each compound was assayed on Collagen III, COL3A1 (gene 1281) (assay: BSK_hDFCGF_CollagenIII: BioMAP Diversity Plus: hDFCGF Assay for Collagen III Biomarker Activity (AID 2283056)). Conditions: primary human foreskin fibroblasts; actives raise or lower the signal.
Description: BSK_hDFCGF is a cell-based, multiplexed-readout assay that uses foreskin fibroblast, a human skin primary cell, with measurements taken at 24 hours after chemical dosing in a 96-well plate.BSK_hDFCGF_CollagenIII is an assay component measured in the BSK_hDFCGF assay. It measures Collagen antibody related to regulation of gene expression using ELISA technology.Data from the assay component BSK_hDFCGF_CollagenIII was analyzed into 1 assay endpoint. This assay endpoint, BSK_hDFCGF_CollagenIII, was analyzed with bidirectional fitting relative to DMSO as the negative control and baseline of activity. Using a type of binding reporter, gain or loss-of-signal activity can be used to understand changes in the signaling as they relate to the gene COL3A1. Furthermore, this assay endpoint can be referred to as a primary readout, because this assay has produced multiple assay endpoints where this one serves a signaling function. To generalize the intended target to other relatable targets, this assay endpoint is annotated to the cell adhesion molecules intended target family, where the subfamily is collagen.
The levels of cell surface (or secreted, indicated by the prefix "s") biomarker endpoints were measured by ELISA. Overt cytotoxicity to cells in confluent adherent cultures (all systems other than the BT system) was assessed by measuring total protein levels using sulforhodamine B (SRB) staining in parallel cultures at the time of biomarker measurements, indicated as SRB endpoints. For proliferation assays for adherent cell types, individual cell types are cultured at sub-confluence and relative cell numbers quantified by SRB staining at time points optimized for each system (48 h: 3C and CASM3C systems; 72 h: BT and HDF3CGF systems; 96 h: SAg system). SRB was performed by staining cells with 0.1% SRB after fixation with 10% TCA and reading wells at 560 nm.Viability and proliferation of PBMC (T cells) was quantified by Alamar Blue reduction for the SAg and BT systems. For PBMC viability (referred to as PBMC Cytotoxicity within the assay endpoint names), cells were plated (75,000/well in a 96-well plate) and then chemical samples added for 1 h before addition of activators, SEB and TSST-1 (20 ng/mL final concentration each). Cells were incubated for 90 h. Then, Alamar Blue (20 uL/well) (Invitrogen, Cat DAL1100) was added for 6 h, and the plates were read with a fluorescence microplate reader at 546/580 nm (excitation/emission). For PBMC proliferation, cells were plated and activated as above but incubated for only 16 h prior to addition of Alamar Blue. Plates were read after 6 h.

Q: With `Cc1occc1C(=O)Nc1ccc(C(=O)N2CCC(F)(F)/C(=C\C(=O)N3CCC(N4CCCCC4)CC3)c3ccccc32)cc1` as the compound, how does the outcome read?
A: inactive

Q: How did the AC50 turn out when `O=C1CCC(C2CCCCC2)CC1` was run?
A: 20.7 µM (active)

Q: Which AC50 does the source give for `Clc1ccccc1C(c1ccccc1)(c1ccccc1)n1ccnc1` here?
A: 5.5 µM (active)

Q: How did the outcome turn out when `C[C@]12CC[C@@H]3c4ccc(O)cc4CC[C@H]3[C@@H]1CCC2=O` was run?
A: inactive

Q: With `O=c1[nH]sc2ccccc12` as the compound, how does the AC50 read?
A: 20 µM (active)

Q: With `CC1(C)NC(=O)N(c2ccc([N+](=O)[O-])c(C(F)(F)F)c2)C1=O` as the compound, how does the outcome read?
A: inactive

Q: `Cc1cc2c(cc1C(F)(F)F)N(C(=O)Nc1ccc(Oc3cccnc3C)nc1)CC2` was tested. Which outcome did it give?
A: inactive

Q: Which AC50 does the source give for `O=C(O)Cc1cc(I)c(Oc2ccc(O)c(I)c2)c(I)c1` here?
A: 8.91 µM (active)

Q: Which AC50 does the source give for `COc1ccc2cc(S(=O)(=O)N[C@H](CC(=O)N[C@H](Cc3ccc(CN4[C@H](C)CCC[C@@H]4C)cc3)C(=O)N(C)C(C)C)c3ccc4c(c3)OCO4)ccc2c1` here?
A: 2.07 µM (active)

Q: For `Cc1ccc(C(C)C)cc1`, which outcome is on record?
A: inactive

Q: For `CCCCCCCCOC(=O)c1cc(O)c(O)c(O)c1`, which AC50 is on record?
A: 14 µM (active)

Q: Which outcome does the source give for `CCCCCc1ccc(N)cc1` here?
A: inactive

Q: How did the outcome turn out when `O=c1ccc2ccccc2o1` was run?
A: inactive

Q: `O=c1c(-c2ccc(O)cc2)coc2cc(O)cc(O)c12` was tested. Which outcome did it give?
A: inactive

Q: For `Oc1ccc2ccccc2c1`, which outcome is on record?
A: inactive

Q: For `CC1=CC(=O)/C(=C(/C)O)C(=O)O1`, which outcome is on record?
A: inactive

Q: `CCCCCCCCCCCO` was tested. Which AC50 did it give?
A: 31.6 µM (active)

Q: Which AC50 does the source give for `C[C@]12CC[C@@H]3c4ccc(O)cc4CC[C@H]3[C@@H]1CC[C@H]2O` here?
A: 12 µM (active)

Q: Which outcome does the source give for `c1ccc2n[nH]nc2c1` here?
A: inactive

Q: How did the outcome turn out when `CCCCCCCCCC(=O)O` was run?
A: inactive

Q: For `CC(C)(C)c1cc(/C=C2\SC(N)=NC2=O)cc(C(C)(C)C)c1O`, which AC50 is on record?
A: 6.83 µM (active)

Q: `CC(C)(C)c1csc(-c2cc3cc(OCc4ccccc4CC(=O)O)ccc3o2)n1` was tested. Which AC50 did it give?
A: 3.19 µM (active)

Q: How did the outcome turn out when `CC(O)CC(C)(C)O` (stereo not given) was run?
A: inactive

Q: Which AC50 does the source give for `CC(=O)N1CCN(c2ccc(OC[C@H]3CO[C@](Cn4ccnc4)(c4ccc(Cl)cc4Cl)O3)cc2)CC1` here?
A: 14 µM (active)

Q: With `CCN(CC)C(=O)c1cc(S(=O)(=O)Cc2ccccc2)c(N2CCC(c3ccccc3)CC2)cc1N(CC)CCN(C)C` as the compound, how does the AC50 read?
A: 4.27 µM (active)

Q: `c1ccc2ccccc2c1` was tested. Which outcome did it give?
A: inactive

Q: With `CCCCCCCCCCCC[N+](C)(C)C` as the compound, how does the AC50 read?
A: 2.57 µM (active)

Q: Which outcome does the source give for `Cc1ncc(CO)c(CO)c1O` here?
A: inactive

Q: `COc1cc(C(=O)NC2CCN(C)CC2)ccc1Nc1ncc2c(n1)N(C1CCCC1)CC(F)(F)C(=O)N2C` was tested. Which AC50 did it give?
A: 19 µM (active)

Q: For `O=CCCCC=O`, which AC50 is on record?
A: 33.6 µM (active)

Q: With `CCCCCCCCN(C)CCCCCCCC` as the compound, how does the outcome read?
A: inactive

Q: For `Cc1cc(F)ccc1-c1cc(N2CC[C@@H](O)[C@H]2CO)ncc1N(C)C(=O)C(C)(C)c1cc(C(F)(F)F)cc(C(F)(F)F)c1`, which AC50 is on record?
A: 24.1 µM (active)

Q: `Cc1c2ccccc2c(C)c2c1ccc1ccccc12` was tested. Which AC50 did it give?
A: 1.73 µM (active)

Q: With `CCCOC(=O)c1cc(O)c(O)c(O)c1` as the compound, how does the outcome read?
A: inactive

Q: Which outcome does the source give for `CCCCOC(=O)c1ccc(O)cc1` here?
A: inactive

Q: How did the outcome turn out when `Cc1ccc2oc(CN(Cc3ccccc3)C(=O)Nc3c(F)cc(F)cc3F)c(-c3ccc(Cl)cc3)c2c1` was run?
A: inactive

Q: For `CN1C(=O)CC[C@H]1c1cccnc1`, which outcome is on record?
A: inactive

Q: With `O=C(Nc1ccc(Cl)cc1)Nc1ccc(Cl)c(Cl)c1` as the compound, how does the AC50 read?
A: 0.148 µM (active)

Q: `Cc1cccc2ccccc12` was tested. Which outcome did it give?
A: inactive

Q: `NC(=O)c1nc(-c2cccc(-c3cc(F)ccc3OCC(F)(F)C(F)(F)F)c2)n[nH]1` was tested. Which AC50 did it give?
A: 17.7 µM (active)

— PubChem BioAssay (EPA / NIEHS)
